# In all, about 230,000 compounds went through this assay and about 1,500 (0.65%) were called active. Inconclusive results (about 3%) are left out. For the sample, actives were picked, then their nearest neighbours and some compounds at random. Values without a mark were called inactive. Calls follow the shape of the dose curve; as a rule, active = well fitted inhibition curve with a large enough effect; inconclusive = small, poorly fitted or top-dose-only effect; inactive = no such curve, though single readings can be large or run the other way.
# Biological target: Lethal(3)malignant brain tumor-like protein 1 (Homo sapiens) (UniProt Q9Y468)
# Test: qHTS Assay for the Inhibitors of L3MBTL1; also: nearly all actives have a fitted effect of over 60% in size
# Conditions: AlphaScreen L3MBTL1–H3K9me1 peptide binding; series mostly up to 57.1 µM; activity, negative = inhibition: at the top concentration
# In short: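 First, the protein-peptide complex forms for 30 min at room temperature (L3MBTL1 50 nM, biotinylated H3K9me1 peptide 75 nM). Next, compounds are pin-transferred and incubated 30 min. Finally, AlphaScreen beads are added and read after 30 min.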
# % is scaled to controls: 0 for no effect and ±100 for the full control effect; potency is read from the fitted curve at half-maximal effect.
# Chain of Lethal(3)malignant brain tumor-like protein 1 (Homo sapiens) (Q9Y468 whole entry, looked up): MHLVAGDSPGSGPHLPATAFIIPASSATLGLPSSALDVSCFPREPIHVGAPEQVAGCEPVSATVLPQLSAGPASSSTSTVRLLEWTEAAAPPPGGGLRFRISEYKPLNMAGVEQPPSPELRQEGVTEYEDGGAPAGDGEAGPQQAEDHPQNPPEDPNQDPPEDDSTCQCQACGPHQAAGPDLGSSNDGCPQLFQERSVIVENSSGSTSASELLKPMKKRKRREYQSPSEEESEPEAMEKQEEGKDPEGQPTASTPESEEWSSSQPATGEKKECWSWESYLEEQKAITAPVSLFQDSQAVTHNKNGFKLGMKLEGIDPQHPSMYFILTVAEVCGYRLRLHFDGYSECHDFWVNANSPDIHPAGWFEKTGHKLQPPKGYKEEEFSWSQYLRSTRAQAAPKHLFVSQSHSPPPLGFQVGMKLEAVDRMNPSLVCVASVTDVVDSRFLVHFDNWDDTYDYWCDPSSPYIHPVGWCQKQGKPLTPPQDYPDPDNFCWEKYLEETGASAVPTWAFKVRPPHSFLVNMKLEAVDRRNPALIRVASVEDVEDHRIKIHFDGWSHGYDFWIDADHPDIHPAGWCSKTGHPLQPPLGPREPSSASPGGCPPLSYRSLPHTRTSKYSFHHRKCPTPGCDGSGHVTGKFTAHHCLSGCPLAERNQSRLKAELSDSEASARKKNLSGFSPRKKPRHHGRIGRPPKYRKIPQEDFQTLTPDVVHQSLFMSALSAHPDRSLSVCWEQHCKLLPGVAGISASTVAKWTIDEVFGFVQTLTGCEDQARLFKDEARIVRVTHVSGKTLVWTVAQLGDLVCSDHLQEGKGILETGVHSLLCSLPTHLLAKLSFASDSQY
Structure (SMILES),"activity, negative = inhibition",Potency
O=C(N/N=C/c1c(Cl)[nH]c2ccccc12)c1sc2ccccc2c1Cl,-9.37%,
O=C1c2ccccc2C(=O)c2c1cccc2N1CCN(Cc2ccccc2)CC1,,14.1 µM (active)
Cc1csc(=O)n1CC(=O)Nc1ccc(S(C)(=O)=O)cc1,-8.83%,
Cc1ccc(NC(=O)CCNC(=O)c2ccc([N+](=O)[O-])cc2)cc1S(=O)(=O)N1CCOCC1,10.5%,
CCOc1ccc(NC(=O)c2ccc(NC(=O)COC(=O)c3ccc(NC(=O)CC#N)cc3)cc2)cc1,,1.58 µM (active)
COC(=O)[C@]1(C)CCC[C@@]2(C)C3CC[C@]4(OC(C)=O)C[C@@]3(CCC21)CC4=NO (some centres undefined),-4.36%,
O=C1c2ccccc2C(=O)c2c1cccc2N1CCN(CCO)CC1,-14.1%,
O=C(OCC(=O)N1CCCCCC1)c1cnc(Cl)c(Cl)c1,0.852%,
CCc1nnc(NC(=O)/C=C/c2ccc(C)o2)s1,5.81%,
COc1ccc(Cc2nnc(NC(=O)Cc3cccs3)s2)cc1,,4.47 µM (active)
Cc1c(C(=O)N/N=C/c2ccccc2)[nH]c2c([N+](=O)[O-])cccc12,1.39%,
Cc1ccsc1C(=O)N/N=C/c1ccc([N+](=O)[O-])cc1,-0.894%,
Cc1nc2sc(C(c3ccco3)N3CCOCC3)c(O)n2n1 (centres undefined),-0.458%,
CC(OC(=O)CNC(=O)c1ccc(Cl)c([N+](=O)[O-])c1)C(=O)NCc1ccco1 (centres undefined),-1.26%,
CSc1nnc(SCc2nc3sc(C(=O)O)c(C)c3c(=O)[nH]2)s1,,3.16 µM (active)
CCNC(=O)N(CC)C[C@H]1N[C@@](CC)(C(=O)OC)[C@H]2C(=O)N(Cc3ccccc3)C(=O)[C@@H]12,4.58%,
C1=C(N2CCOCC2)/C(=C/c2nc3ccccc3[nH]2)CC1,,25.1 µM (active)
Cc1ccc(-c2nnc(-c3ccc(NC(=O)c4cccs4)cc3)o2)cc1,1.12%,
COc1cc(CN2CCC(C(N)=O)CC2)ccc1OCc1ccccc1,9.88%,
CN(C)c1ccc(-n2cccc2/C=C2/SC(=Nc3ccc(F)cc3)NC2=O)cc1,-2.95%,
COc1ccc(S(=O)(=O)N2CCOC23CCN(S(=O)(=O)c2ccc([N+](=O)[O-])cc2)CC3)cc1,-11%,
NC(=O)c1ccc(Nc2ccc3nonc3c2[N+](=O)[O-])cc1,2.69%,
O=C(N/N=C/C=C/c1ccco1)c1cccs1,,31.6 µM (active)

Structure (SMILES),"activity, negative = inhibition",Potency
CSc1nc(-c2ccco2)nn1C(=O)CCc1ccccc1,12.1%,
Cc1cc(C)c2nc(-c3ccco3)cc(C(=O)O)c2c1,,3.16 µM (active)
CCCCn1c(N)c(N(CC(C)C)C(=O)CN(C)S(=O)(=O)c2ccc(F)cc2)c(=O)[nH]c1=O,5.09%,
O=C(COC(=O)c1ccco1)Nc1ccc(Cl)cn1,-4.51%,
CCOc1cc(/C=N/O)cc(Br)c1OC,-1.13%,
CCOc1ccc(C(=O)Nc2ccncc2)cc1,5.87%,
Cc1cc(C)cc(NS(=O)(=O)Cc2ccccc2)c1,0.725%,
O=C(Nc1ccc(NC(=O)c2cccs2)cn1)c1ccco1,-4.02%,
CSC1=N/C(=C\c2ccc3c(c2)OCO3)C(=O)S1,-5.37%,
CCCN=C1N(C)C[C@@H]2[C@@H]3C(=O)N(Cc4ccccc4)C(=O)[C@@H]3[C@](C)(C(=O)OC)N12,11.7%,
O=[N+]([O-])c1cccc(/C([O-])=C(/C(=S)Nc2ccccc2F)[n+]2ccccc2)c1,-10.3%,
CCOc1ccccc1OCC(=O)Nc1ccccc1C(=O)NC1CC1,-6.53%,
CN(CC(=O)NC1CCN(Cc2ccccc2)CC1)S(=O)(=O)c1ccc(Cl)s1,-0.592%,
Cc1ccc2nc(-c3ccccc3)cc(C(=O)O)c2c1,-3.25%,
O=C(Cc1ccc(S(=O)(=O)N2CCOCC2)s1)N1CCN(c2ccc(C(F)(F)F)cc2[N+](=O)[O-])CC1,-6.57%,
Cc1ccccc1NC(=O)CSC(=O)c1ccccc1,-7.88%,
CN(C)c1ccc(C2N(C)C(=O)c3ccccc3N2C)cc1 (centres undefined),-3.44%,
COc1cc2c(-c3ccc4c(c3)OCO4)c(-c3ccsc3)oc(=O)c2cc1OC,-2.19%,
CCOC(=O)c1ccccc1NS(=O)(=O)c1c(C)nc2sccn2c1=O,1.45%,
O=C(CN1CCN(c2ccccc2O)CC1)NC(=O)NCc1ccccc1,-7.24%,
CC(Cc1ccccc1)C(=O)N(C)Cc1ccccc1 (centres undefined),8.34%,
COc1ccc(CCNC(=S)N2CCN(S(=O)(=O)c3ccc(F)cc3)CC2)cc1,-0.143%,
COc1ccccc1C(CNC(=O)c1cccc(NS(=O)(=O)c2ccc(Br)cc2)c1)N(C)C (centres undefined),5.64%,

Structure (SMILES),"activity, negative = inhibition",Potency
O=C(COc1coc(CN2CCN(c3ccccc3)CC2)cc1=O)N1CCc2ccccc21,-1.38%,
Cc1cccc(N=C2SC(C)CN2C(=O)CN2C(=O)NC3(CCCC3)C2=O)c1 (centres undefined),-0.37%,
COc1ccc2nc3n(c(=O)c2c1)-c1cc(C)ccc1C(=O)NC3Cc1ccc(O)cc1 (centres undefined),-4.33%,
COc1ccccc1Nc1nc(N)nc(CSC(=S)N2CCOCC2)n1,-0.65%,
O=C(c1ccc(F)cc1)N1CCC(C(=O)N2CCN(S(=O)(=O)c3ccccc3Br)CC2)CC1,9.56%,
COCC(=O)N1CCCC(C(=O)c2ccc(C(F)(F)F)cc2)C1 (centres undefined),0.665%,
COc1ccc(OCCCC(=O)Nc2cccc(S(=O)(=O)N3CCCCCC3)c2)cc1,-10.2%,
CC(=O)c1c(C)[nH]c(C(=O)COc2ccc3c(C)cc(=O)oc3c2)c1C,-3.35%,
CC(NC(=O)c1ccccc1C(=O)O)c1ccc(-n2ccnc2)cc1 (centres undefined),-1.91%,
CCOc1cccc(NC(=O)CC#N)c1,-26.1% [at 11.4 µM],
O=C(COC(=O)CSc1ccccc1)Nc1ccc(F)cc1F,5.2%,
CCc1ccc(NC(=O)c2ccc(Cn3cc([N+](=O)[O-])cn3)cc2)cc1,7.42%,
CC(=O)N1c2ccc(S(=O)(=O)N3CCCC(C(=O)Nc4ccc(C)cc4C)C3)cc2CC1C (centres undefined),-1.87%,
COc1ccc(Cc2nnc(NC(=O)c3ccc(OC)cc3OC)s2)cc1,1.66% [at 2.29 µM],
CC[C@@]1(C(=O)OC)N[C@H](CN(C)C(C)=O)[C@@H]2C(=O)N(C)C(=O)[C@@H]21,-2.06%,
Cc1cc([N+](=O)[O-])ccc1NC1CCCC1,-12.3%,
CC(C)Cn1c(SCC(=O)Nc2ccc(Cl)cc2F)nc(O)cc1=O,8.04%,
Cc1cc(C=O)c(C)n1-c1ccc(NC2CCCCC2)c([N+](=O)[O-])c1,,15.8 µM (active)
CCC(C)N(C(=O)CSc1nnnn1-c1ccccc1OC)C1CCS(=O)(=O)C1 (centres undefined),-0.112%,
COc1ccc2c(C(=O)c3ccc(C)cc3)n(CCC(N)=O)[n+]([O-])c2c1,-0.909%,
COc1ccc(NC(=O)Nc2cccc3cccnc23)cc1,2.33%,
CCOc1ccc(S(=O)(=O)Nc2cccc(C(=O)NCC3(N4CCCCC4)CCCCC3)c2)cc1,-7.83%,
CC1(C)Cc2c(C#N)c(SCc3nc4ccccc4[nH]3)nc(N3CCOCC3)c2CO1,2.75%,

Structure (SMILES),"activity, negative = inhibition",Potency
Cn1ccc(=Nc2ccc(NC(=O)c3ccc(N=c4ccn(C)c5ccc([N+](=O)[O-])cc45)cc3)cc2)cc1,,25.1 µM (active)
CC(C)(C)NS(=O)(=O)NC(=O)C1=C(N2CCCC2)COC1=O,1.12%,
COc1ccc(S(=O)(=O)N2CCCCC2)cc1NC(=O)COc1ccccc1,3.21%,
COc1ccc(CCNC(=O)COC(=O)c2cnc(Cl)c(Cl)c2)cc1,-1.86%,
CCCCN1C(=O)C(C)=C(C)C1OCCc1ccc(OC)c(OC)c1 (centres undefined),0.955% [at 2.29 µM],
CCCCC[C@@H]1C=C(C(=O)O)[C@H](c2ccc(C#N)cc2)N1S(=O)(=O)c1ccc(C)cc1,1.05%,
CC(C)N(C(=O)CSc1nnc(NC2CC2)s1)c1ccccc1,2.8%,
COC(=O)[C@]1(Cc2ccccc2)N[C@H](CN(C)S(=O)(=O)c2ccc(OC(F)(F)F)cc2)[C@@H]2C(=O)N(C)C(=O)[C@@H]21,-0.744%,
COc1cccc2c(C)c(C(=O)O)[nH]c12,,25.1 µM (active)
Nc1ccc(Nc2cc(O)c3ncccc3c2)cc1,,11.2 µM (active)
c1ccc(CSc2nnc(-c3ccco3)c(-c3ccco3)n2)cc1,,7.94 µM (active)
CSC1=N/C(=C\C=C\c2cccs2)C(=O)S1,,20 µM (active)
O=S(=O)(c1ccccc1)N1CCC(c2ccccc2)CC1,17.6%,
COc1ccc(Cl)cc1NC(=O)CN(C)C(=O)c1cc2ccccc2cc1OC,-1.92%,
COc1ccc2c(CC(=O)NNC(=O)c3ccccc3F)coc2c1,1.74%,
CCN(CC)S(=O)(=O)c1ccc(N2CCOCC2)c(NC(=O)C(C)Oc2ccc(F)cc2)c1 (centres undefined),-4.04%,
Cc1nnc(SCC(=O)Nc2cccc(N)c2)n1-c1ccccc1,-2.05%,
CN(C)c1ccc(Nc2c3c4c(cccc4n(C)c2=O)C(=O)c2ccccc2-3)cc1,,7.94 µM (active)
COc1ccccc1Nc1nc(N)nc(CN(C)C2CCCCC2)n1,,15.8 µM (active)
CCOC(=O)N1CCN(C(=O)C(C)NC(=O)c2ccco2)CC1 (centres undefined),4.15%,

# From PubChem BioAssay AID485360 (National Center for Advancing Translational Sciences (NCATS), 2010)
